Measured values as given in PubChem BioAssay AID1159580 (chemical genetic matrix, 2015).
Where “and” joins values, the source holds several entries; their conditions need not be identical. Equal values may be shown once. In all, about 5,500 compounds went through this assay and about 2,000 (36%) were called active. Inconclusive results (about 18%) are left out. No stated cut-off is given here; in the data, active means normalized growth mostly below about 0.91 (no sharp cut-off); inconclusive means no clear call, values can overlap the other calls; inactive means mostly above about 0.92. The list shows a part of the results.

Assay: chemical genetic growth profiling, strain panel (AID 1159580);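 further: tested at 20 µM; growth read once vehicle control cultures reached saturation at 30 °C; 1 = growth at the plate median or of vehicle wells; lower values mean less growth of the strain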
Conditions: growth OD

Measured: normalized growth

NC(N)=NC(=O)c1nc(Cl)c(N)nc1N
active: S. cerevisiae deletion strains, locus YLR262C, strain YPT6, active compounds read low 1.41 [resistant]
inactive: S. cerevisiae deletion strains, locus YKL009W, strain mrt4, active compounds read low 1.03 | S. cerevisiae deletion strains, locus YKL068W, active compounds read low 1 | S. cerevisiae deletion strains, locus YKL085W, strain MDH1 (second series), active compounds read low 1.01 | S. cerevisiae deletion strains, locus YKL085W, strain MDH1, active compounds read low 1.01 | S. cerevisiae deletion strains, locus YKL160W, strain elf1, active compounds read low 1.02 | S. cerevisiae deletion strains, locus YKL190W, strain CNB1, active compounds read low 0.994 | S. cerevisiae deletion strains, locus YKR001C, strain vps1, active compounds read low 1.02 | S. cerevisiae deletion strains, locus YKR026C, strain gcn3, active compounds read low 1.03 | S. cerevisiae deletion strains, locus YKR091W, strain srl3, active compounds read low 1.03 | S. cerevisiae deletion strains, locus YLL001W, strain dnm1, active compounds read low 1.02 | S. cerevisiae deletion strains, locus YLL026W, active compounds read low 1.02 | S. cerevisiae deletion strains, locus YLL041C, strain sdh2, active compounds read low 1 | S. cerevisiae deletion strains, locus YLR027C, strain aat2, active compounds read low 1.02 | S. cerevisiae deletion strains, locus YLR039C, strain RIC1, active compounds read low 1.31 | S. cerevisiae deletion strains, locus YLR058C, strain SHM2, active compounds read low 1.01 | S. cerevisiae deletion strains, locus YLR102C, strain apc9, active compounds read low 1 | S. cerevisiae deletion strains, locus YLR113W, strain HOG1, active compounds read low 1.03 | S. cerevisiae deletion strains, locus YLR221C, strain rsa3, active compounds read low 1.03 | S. cerevisiae deletion strains, locus YLR258W, strain gsy2, active compounds read low 1.02 | S. cerevisiae deletion strains, locus YLR262C, strain YPT6 (second series), active compounds read low 1.02 | S. cerevisiae deletion strains, locus YLR268W, strain sec22, active compounds read low 1.05 | S. cerevisiae deletion strains, locus YLR320W, strain mms22, active compounds read low 1.01 | S. cerevisiae deletion strains, locus YLR330W, strain CHS5, active compounds read low 1.01 | S. cerevisiae deletion strains, locus YLR342W, strain FKS1 (second series), active compounds read low 0.893 | S. cerevisiae deletion strains, locus YLR342W, strain FKS1, active compounds read low 1.03 | S. cerevisiae deletion strains, locus YLR357W, strain rsc2, active compounds read low 1.02 | S. cerevisiae deletion strains, locus YLR370C, strain arc18, active compounds read low 1.01 | S. cerevisiae deletion strains, locus YLR371W, strain rom2, active compounds read low 1.03 | S. cerevisiae deletion strains, locus YLR384C, strain iki3, active compounds read low 1.03 | S. cerevisiae deletion strains, locus YLR418C, strain cdc73, active compounds read low 0.94 | S. cerevisiae deletion strains, locus YML016C, strain PPZ1, active compounds read low 1.01 | S. cerevisiae deletion strains, locus YML032C, strain rad52, active compounds read low 1.01 | S. cerevisiae deletion strains, locus YML120C, strain ndi1, active compounds read low 1.01 | S. cerevisiae deletion strains, locus YML124C, strain tub3, active compounds read low 1.02 | S. cerevisiae deletion strains, locus YMR058W, strain fet3, active compounds read low 1.01 | S. cerevisiae deletion strains, locus YMR078C, strain ctf18, active compounds read low 1.02 | S. cerevisiae deletion strains, locus YMR125W, strain sto1, active compounds read low 1.02 | S. cerevisiae deletion strains, locus YMR129W, active compounds read low 1 | S. cerevisiae deletion strains, locus YMR205C, strain PFK2, active compounds read low 1.02 | S. cerevisiae deletion strains, locus YMR223W, strain ubp8, active compounds read low 1.01 | S. cerevisiae deletion strains, locus YMR231W, strain pep5, active compounds read low 1.02 | S. cerevisiae deletion strains, locus YMR307W, strain GAS1, active compounds read low 1.02 and 0.992 | S. cerevisiae deletion strains, locus YNL067W, strain RPL9B, active compounds read low 1 | S. cerevisiae deletion strains, locus YNL071W, strain lat1, active compounds read low 1.01 | S. cerevisiae deletion strains, locus YNL128W, strain TEP1, active compounds read low 0.981 | S. cerevisiae deletion strains, locus YNL153C, strain GIM3, active compounds read low 1 | S. cerevisiae deletion strains, locus YNL175C, strain NOP13, active compounds read low 0.994 | S. cerevisiae deletion strains, locus YNL183C, strain NPR1, active compounds read low 0.948 | S. cerevisiae deletion strains, locus YNL197C, strain WHI3, active compounds read low 0.992 | S. cerevisiae deletion strains, locus YNL209W, strain ssb2, active compounds read low 1 | S. cerevisiae deletion strains, locus YNL224C, strain SQS1, active compounds read low 1 | S. cerevisiae deletion strains, locus YNL233W, strain BNI4, active compounds read low 1 | S. cerevisiae deletion strains, locus YNL248C, strain rpa49, active compounds read low 1.03 | S. cerevisiae deletion strains, locus YNL250W, strain rad50, active compounds read low 1.02 | S. cerevisiae deletion strains, locus YNL271C, strain bni1, active compounds read low 1.03 | S. cerevisiae deletion strains, locus YNL298W, strain CLA4, active compounds read low 1.02 | S. cerevisiae deletion strains, locus YNL307C, strain MCK1, active compounds read low 1.01 | S. cerevisiae deletion strains, locus YNL322C, strain KRE1 (second series), active compounds read low 1.02 | S. cerevisiae deletion strains, locus YNL322C, strain KRE1, active compounds read low 1.01 | S. cerevisiae deletion strains, locus YNR049C, strain mso1, active compounds read low 1.02 | S. cerevisiae deletion strains, locus YNR052C, strain pop2, active compounds read low 1.01 | S. cerevisiae deletion strains, locus YOL006C, strain TOP1, active compounds read low 0.949 | S. cerevisiae deletion strains, locus YOL012C, strain htz1 1.27 | S. cerevisiae deletion strains, locus YOL147C, strain pex11, active compounds read low 1.02 | S. cerevisiae deletion strains, locus YOR001W, strain rrp6, active compounds read low 1.03 | S. cerevisiae deletion strains, locus YOR061W, strain CKA2, active compounds read low 1.01 | S. cerevisiae deletion strains, locus YOR069W, strain VPS5, active compounds read low 1 | S. cerevisiae deletion strains, locus YOR070C, strain gyp1, active compounds read low 1.01 | S. cerevisiae deletion strains, locus YOR080W, strain dia2, active compounds read low 1.04 | S. cerevisiae deletion strains, locus YOR083W, strain WHI5 (second series), active compounds read low 1.01 | S. cerevisiae deletion strains, locus YOR083W, strain WHI5, active compounds read low 1.04 | S. cerevisiae deletion strains, locus YOR106W, strain vam3, active compounds read low 0.997 | S. cerevisiae deletion strains, locus YOR136W, strain idh2, active compounds read low 1.04 | S. cerevisiae deletion strains, locus YOR144C, strain elg1, active compounds read low 1.01 | S. cerevisiae deletion strains, locus YOR184W, strain ser1, active compounds read low 1.05 | S. cerevisiae deletion strains, locus YOR231W, strain MKK1, active compounds read low 0.998 | S. cerevisiae deletion strains, locus YOR265W, strain rbl2, active compounds read low 1.02 | S. cerevisiae deletion strains, locus YOR270C, strain vph1, active compounds read low 1.03 | S. cerevisiae deletion strains, locus YOR290C, strain snf2, active compounds read low 0.985 | S. cerevisiae deletion strains, locus YOR316C, strain cot1, active compounds read low 1.01 | S. cerevisiae deletion strains, locus YPL051W, strain arl3, active compounds read low 1.03 | S. cerevisiae deletion strains, locus YPL078C, strain atp4, active compounds read low 1.04 | S. cerevisiae deletion strains, locus YPL106C, strain sse1, active compounds read low 1 | S. cerevisiae deletion strains, locus YPL240C, strain hsp82, active compounds read low 1.02 | S. cerevisiae deletion strains, locus YPL241C, strain CIN2, active compounds read low 0.998 and 0.996 | S. cerevisiae deletion strains, locus YPL256C, strain CLN2, active compounds read low 1.01 | S. cerevisiae deletion strains, locus YPR119W, strain clb2, active compounds read low 1.01 | S. cerevisiae deletion strains, locus YPR141C, strain kar3, active compounds read low 1.01 | S. cerevisiae deletion strains, locus YPR163C, strain tif3, active compounds read low 1.02 | S. cerevisiae deletion strains, locus YPR167C, strain met16, active compounds read low 1.02 | S. cerevisiae deletion strains, strain wtn01, active compounds read low 1.01 | S. cerevisiae strains, strain wild type, active compounds read low 1
